According to publication PMC5540273 (PLoS ONE, 2017):

What follows are molecules tested on CDK4-cyclinD3. Conditions: concentration: 1 μM, replicates: in singlicate; n = 1.
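Also: KINOMEscan kinase panel screen.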

Row | SMILES | %Inh
1 | COc1ccc(Nc2nccc(N3CCC(NC(=O)c4cc5ccccc5s4)C3)n2)cc1 (stereo not shown) [GSK1379738] | 6%
2 | Cc1ccc(-c2nc(Nc3ccncc3)c3ccccc3n2)s1 [GSK189015] | 0%
3 | Cn1cncc1C(=O)NC1CCN(c2ccnc(Nc3ccc(F)cc3)n2)C1 (stereo not shown) [GSK1379717] | 14%
4 | COc1ccc(Nc2nccc(N3CCC(NC(=O)C(C)c4ccc(Cl)cc4)C3)n2)cc1 (stereo not shown) [GSK1379735] | 0%
5 | COc1nccc(-c2c(-c3ccc(F)cc3)ncn2CCCN2CCOCC2)n1 [SB-282852] | 15%
6 | Cc1ccccc1Cn1ccn2c(=O)cc(N3CCOCC3)nc12 [GSK2269905] | 0%
7 | CS(=O)(=O)CCNCc1nc(-c2ccc3ncnc(Nc4ccc5c(cnn5Cc5ccccc5)c4)c3c2)cs1.Cl.Cl [GW569716] | 0%
8 | O=C1NC(=O)C(c2ccc(Cl)cc2)=C1Nc1ccc(O)cc1 [SB-340867] | 0%
9 | Cc1cccc2c(-c3ccncn3)c(-c3ccc(F)cc3)nn12 [GW515532] | 0%
10 | Cn1cncc1-c1cc2c(Nc3ccc(OCc4ccccc4)cc3)ncnc2cn1 [GW281179] | 4%
11 | CCn1c(-c2ccccc2)nc2cnccc21 [SB-733416] | 6%
12 | Nc1ncnc2occ(-c3ccc4c(c3)CCN4C(=O)Cc3cc(F)ccc3F)c12 [GSK2645446] | 0%
13 | c1ccc(-c2ccnc3[nH]ccc23)cc1 [SB-693578] | 19%
14 | O=C(Nc1n[nH]c2cc(-c3ccsc3)ccc12)C1CC1 [SB-732932] | 0%
15 | COc1ccc(Nc2nccc(NCCNC(=O)Nc3cc(C)ccc3C)n2)cc1 [GSK1379899] | 0%
16 | Cc1ccc(NC(=O)Nc2ccccc2F)cc1-c1ccc(C(=O)Nc2ccncc2)cc1 [GSK1398477] | 0%
17 | Cl.Cl.Cl.N#Cc1ccc(CCNc2nccc(-c3cccc(CN4CCNCC4)c3)n2)cc1 [GSK2137462] | 24%
18 | O=C1NC(=O)C(c2ccc(Cl)cc2)=C1Nc1cccc(Cl)c1 [SB-317651] | 0%

Row | SMILES | %Inh
19 | Cc1ccccc1-c1cc(-c2c[nH]nc2-c2ccccn2)ccn1 [GW680061] | 0%
20 | Fc1ccc(-c2nc3n(c2-c2ccncc2)CCS3)cc1 [GI98581] | 0%
21 | CC(C)c1ccc(O)cc1Nc1ccnc2ccc(C(F)(F)F)cc12 [GW482059] | 0%
22 | CC(=O)c1cccc(NC(=O)NC2CCN(c3ccnc(Nc4ccc(F)cc4)n3)C2)c1 (stereo not shown) [GSK1379710] | 0%
23 | Cc1nccc(-c2c(-c3ccc(F)cc3)ncn2CCCN2CCOCC2)n1.Cl [SB-282975] | 33%
24 | O=C(Nc1n[nH]c2nc(-c3ccco3)c(Br)cc12)C1CCN(Cc2ccccc2)C1.O=C(O)[C@H](O)[C@@H](O)C(=O)O (stereo not shown) [SB-742034] | 0%
25 | O=c1cc(N2CCOCC2)nc2n(Cc3cccc(Cl)c3Cl)c3ccccc3n12 [GSK2299009] | 0%
26 | Cn1cnc2c(N)ncnc21 [SKF-97623] | 0%
27 | CNCc1ccc2nc(NC(=O)c3ccc(C(C)(C)C)cc3)cn2c1 | 0%
28 | COc1ccc(CSc2nnc(-c3ccc4nccn4c3)o2)cc1C(F)(F)F | 13%
29 | O=C(Nc1n[nH]c2nc(-c3cccs3)c(Br)cc12)C1CCCC1 [SB-743341] | 40%
30 | Nc1nccc(-c2c(-c3ccc(F)cc3)ncn2C2CCN(Cc3ccccc3)CC2)n1 [SB-219980] | 0%
31 | Cc1ccc(NC(=O)Nc2ccc(Cl)c(C(F)(F)F)c2)cc1-c1ccc(C(=O)Nc2ccncc2)cc1 [GSK1398470] | 0%
32 | COc1ccc(CSc2nnc(-c3ccc4c(c3)CCO4)o2)cc1 | 0%
33 | NS(=O)(=O)c1cccc(N/C=C2\C(=O)Nc3ccc(S(=O)(=O)Cc4c(Cl)cccc4Cl)cc32)c1 [GSK398099] | 18%
34 | CNc1nc(-c2ccc3c(N)n[nH]c3c2)cc(N2C[C@@H](C(=O)NC3CCCCC3)OC[C@H]2C)n1 [GSK2375584] | 7%
35 | COC(=O)c1cccc(NC(=O)NC2CCN(c3ccnc(Nc4ccc(OC)cc4)n3)C2)c1 (stereo not shown) [GSK1379746] | 0%

What follows are molecules tested on CDK4. Conditions: concentration: 1 μM, replicates: in singlicate; n = 1.

Row | SMILES | %Inh
36 | COc1ccc(Nc2nccc(N3CCC(NC(=O)c4cc5ccccc5s4)C3)n2)cc1 (stereo not shown) [GSK1379738] | 19%
37 | Cc1ccc(-c2nc(Nc3ccncc3)c3ccccc3n2)s1 [GSK189015] | 0%
38 | Cn1cncc1C(=O)NC1CCN(c2ccnc(Nc3ccc(F)cc3)n2)C1 (stereo not shown) [GSK1379717] | 2%
39 | COc1ccc(Nc2nccc(N3CCC(NC(=O)C(C)c4ccc(Cl)cc4)C3)n2)cc1 (stereo not shown) [GSK1379735] | 23%
40 | COc1nccc(-c2c(-c3ccc(F)cc3)ncn2CCCN2CCOCC2)n1 [SB-282852] | 100%
41 | Cc1ccccc1Cn1ccn2c(=O)cc(N3CCOCC3)nc12 [GSK2269905] | 0%
42 | CS(=O)(=O)CCNCc1nc(-c2ccc3ncnc(Nc4ccc5c(cnn5Cc5ccccc5)c4)c3c2)cs1.Cl.Cl [GW569716] | 39%
43 | O=C1NC(=O)C(c2ccc(Cl)cc2)=C1Nc1ccc(O)cc1 [SB-340867] | 0%
44 | Cc1cccc2c(-c3ccncn3)c(-c3ccc(F)cc3)nn12 [GW515532] | 0%
45 | Cn1cncc1-c1cc2c(Nc3ccc(OCc4ccccc4)cc3)ncnc2cn1 [GW281179] | 0%
46 | CCn1c(-c2ccccc2)nc2cnccc21 [SB-733416] | 3%
47 | Nc1ncnc2occ(-c3ccc4c(c3)CCN4C(=O)Cc3cc(F)ccc3F)c12 [GSK2645446] | 18%
48 | c1ccc(-c2ccnc3[nH]ccc23)cc1 [SB-693578] | 22%
49 | O=C(Nc1n[nH]c2cc(-c3ccsc3)ccc12)C1CC1 [SB-732932] | 86%
50 | COc1ccc(Nc2nccc(NCCNC(=O)Nc3cc(C)ccc3C)n2)cc1 [GSK1379899] | 3%
51 | Cc1ccc(NC(=O)Nc2ccccc2F)cc1-c1ccc(C(=O)Nc2ccncc2)cc1 [GSK1398477] | 0%
52 | Cl.Cl.Cl.N#Cc1ccc(CCNc2nccc(-c3cccc(CN4CCNCC4)c3)n2)cc1 [GSK2137462] | 0%
53 | O=C1NC(=O)C(c2ccc(Cl)cc2)=C1Nc1cccc(Cl)c1 [SB-317651] | 100%

Row | SMILES | %Inh
54 | Cc1ccccc1-c1cc(-c2c[nH]nc2-c2ccccn2)ccn1 [GW680061] | 0%
55 | Fc1ccc(-c2nc3n(c2-c2ccncc2)CCS3)cc1 [GI98581] | 31%
56 | CC(C)c1ccc(O)cc1Nc1ccnc2ccc(C(F)(F)F)cc12 [GW482059] | 0%
57 | CC(=O)c1cccc(NC(=O)NC2CCN(c3ccnc(Nc4ccc(F)cc4)n3)C2)c1 (stereo not shown) [GSK1379710] | 38%
58 | Cc1nccc(-c2c(-c3ccc(F)cc3)ncn2CCCN2CCOCC2)n1.Cl [SB-282975] | 18%
59 | O=C(Nc1n[nH]c2nc(-c3ccco3)c(Br)cc12)C1CCN(Cc2ccccc2)C1.O=C(O)[C@H](O)[C@@H](O)C(=O)O (stereo not shown) [SB-742034] | 14%
60 | O=c1cc(N2CCOCC2)nc2n(Cc3cccc(Cl)c3Cl)c3ccccc3n12 [GSK2299009] | 31%
61 | Cn1cnc2c(N)ncnc21 [SKF-97623] | 25%
62 | CNCc1ccc2nc(NC(=O)c3ccc(C(C)(C)C)cc3)cn2c1 | 3%
63 | COc1ccc(CSc2nnc(-c3ccc4nccn4c3)o2)cc1C(F)(F)F | 0%
64 | O=C(Nc1n[nH]c2nc(-c3cccs3)c(Br)cc12)C1CCCC1 [SB-743341] | 16%
65 | Nc1nccc(-c2c(-c3ccc(F)cc3)ncn2C2CCN(Cc3ccccc3)CC2)n1 [SB-219980] | 5%
66 | Cc1ccc(NC(=O)Nc2ccc(Cl)c(C(F)(F)F)c2)cc1-c1ccc(C(=O)Nc2ccncc2)cc1 [GSK1398470] | 0%
67 | COc1ccc(CSc2nnc(-c3ccc4c(c3)CCO4)o2)cc1 | 0%
68 | NS(=O)(=O)c1cccc(N/C=C2\C(=O)Nc3ccc(S(=O)(=O)Cc4c(Cl)cccc4Cl)cc32)c1 [GSK398099] | 0%
69 | CNc1nc(-c2ccc3c(N)n[nH]c3c2)cc(N2C[C@@H](C(=O)NC3CCCCC3)OC[C@H]2C)n1 [GSK2375584] | 100%
70 | COC(=O)c1cccc(NC(=O)NC2CCN(c3ccnc(Nc4ccc(OC)cc4)n3)C2)c1 (stereo not shown) [GSK1379746] | 19%
